Screening data from PubChem BioAssay.
Shown are actives, neighbours in structure and some others; about 19% of the full set was active somewhere.
KB-V1 MDR tox = KB-V1 MDR subline cytotoxicity; KB-V1 MDR cells viability, CellTiter-Glo, 72 h; Potency, µM (highest dose often 46.1 µM), actives largely listed as cytotoxic; hit rate 3.4% among 400,000; AID 1347076; also: nearly all actives have a fitted effect of over 60% in size
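KB-V1 MDR subline cells in DMEM (phenol-red free, 10% FBS) exposed to compounds in qHTS concentration series for 72 h at 37 degrees C. Viability read by CellTiter-Glo luminescence; concentration-effect curves fitted after normalization and correction.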
HT1080 IDH1KD tx = toxicity to HT-1080 IDH1 knockdown cells (counter line). hit rate 2% among 360,000. Potency, µM (titrated, usually from 46.1 µM), usual class: cytotoxic. HT-1080 IDH1 knockdown viability, ATP luminescence, 48 h
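IDH1KD HT-1080 cells, 750/well, RPMI + 5% FBS; compound pinned after 2 h settling; 48 h, 37 °C; CellTiter-Glo luminescence; % activity normalised to DMSO and no-cell wells; curves fitted, classed by r2 and efficacy.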
TDP1 cell CPT = DT40-hTDP1 cell growth loss with CPT | chicken DT40 Tdp1-/-;hTDP1 cells + 20 nM CPT, ATP luminescence, 48 h | Potency, µM (series often up to 46.2 µM), hits mostly inhibitors | hit rate 12% among 420,000; also: nearly all actives have a fitted effect of over 55% in size
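Cell growth measured by CellTiter-Glo luminescence after a minimum 48 h, 37 C compound exposure with 20 nM CPT in Tdp1-knockout DT40 cells stably expressing hTDP1, seeded 400/well; qHTS titration format.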
HT1080NT lethal = kills 2HG-producing HT-1080-NT fibrosarcoma cells | HT-1080-NT fibrosarcoma viability, CellTiter-Glo ATP luminescence, 48 h | Potency, µM (top dose mostly 46.1 µM), most hits filed as cytotoxic | hit rate 1.6% among 360,000 | AID 686970;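 also: NT is the 2HG producing partner of a matched IDH1 knockdown line; nearly all actives have a fitted effect of over 55% in size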
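Luminescent CellTiter-Glo readout after 48 hours of compound exposure at 37 degrees C defined viability of HT-1080-NT cells. Activity was normalized to DMSO wells and cell-free media wells; concentration-response curves were fitted and assigned curve classes.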
KB-3-1 cytotox = KB-3-1 parental cell cytotoxicity. KB-3-1 viability, CellTiter-Glo ATP luminescence, 72 h. Potency, µM (series often up to 46.1 µM), actives largely listed as cytotoxic. hit rate 1.4% among 400,000; also: nearly all actives have a fitted effect of over 60% in size
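Using CellTiter-Glo luminescence, growth of non-resistant KB-3-1 adenocarcinoma cells is assessed 72 h after pin-tool compound addition at 37 °C. Normalized responses across the concentration series yield fitted curves.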
TDP1 cell noCPT = qHTS for Inhibitors of human tyrosyl-DNA phosphodiesterase 1 (TDP1): qHTS in cells in absence of CPT. DT40 Tdp1-/- hTDP1 cells, no CPT, ATP luminescence, 48 h. Potency, µM (doses to about 46.2 µM), actives largely listed as inhibitors. hit rate 15% among 420,000. AID 686978, 2013; also: nearly all actives have a fitted effect of over 55% in size
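Readout: luminescence from CellTiter-Glo after 30 min in the dark at RT. Cells: DT40 Tdp1-/- with stable hTDP1, 400/well. Exposure: compounds alone, ≥48 hr, 37 °C.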
Hits are given with their value; 0 = inactive; ? = inconclusive; - = not tested or not shown; [ ] = another dose, or the depositor's remark. Calls follow the shape of the dose curve; as a rule, active = well fitted curve in the direction sought with a large enough effect; inconclusive = small, poorly fitted or top-dose-only effect, or another doubt; inactive = no such curve, though single readings can be large; an effect the other way counts as inactive or inconclusive.

SMILES | KB-V1 MDR tox | HT1080 IDH1KD tx | TDP1 cell CPT | HT1080NT lethal | KB-3-1 cytotox | TDP1 cell noCPT
COc1ccc(-c2cc(-c3ccccc3)nc3c2COc2ccc(F)cc2-3)cc1 | 0 | - | ? | - | 0 | ?
COc1ccc(CNc2ncnc3cc(Cl)ccc23)cc1 | 21µM | 0 | 15µM | 0 | ? | 13µM
CC(C)C(NS(C)(=O)=O)c1nnc2n1CCN(Cc1ccc(Cl)cc1)CC2 (stereo not given) | - | - | 0[9.04 µM] | - | - | ?
CC(=O)NC1CCCc2c1cnn2-c1ccc(C(C)(C)C)cc1 (stereo not given) | 0 | 0 | ? | 0 | 0 | ?
O=C(CCCCn1c(=O)[nH]c2ccccc2c1=O)NCCC1=CCCCC1 | 16.4µM | 0 | 0 | 0 | 0 | 0
COc1ccccc1NC(=O)N1CCN(c2ccc3nncn3n2)CC1 | 0 | 0 | 0 | 0 | 0 | 0
CC(=O)C1=C(C)NC(SCc2cccc([N+](=O)[O-])c2)=C(C#N)C1c1ccco1 (stereo not given) | 10µM | 0 | ? | 0 | 0 | ?
N#Cc1ccc(OCC(=O)Nc2ccc(N3CCCC3)cc2)cc1 | 0 | 0 | ? | 0 | 0 | 11.6µM
Nc1nn(-c2ccccc2)c(N)c1N=Nc1ccccc1 | 5.8µM | 16µM | 4.1µM | ? | ? | 4.6µM
O=C(OC1CCc2ccccc2C1=O)c1ccccc1O (stereo not given) | ? | 0 | 23.1µM | 0 | 0 | 16.4µM
COc1cc(NC(=O)C2=CC(c3ccc(F)cc3)=NS(=O)(=O)N2C)cc(OC)c1OC | 0 | - | ? | - | 0 | 23µM
COc1ccccc1CNC(=O)C12CC3CC(CC(C3)C1)C2 | ? | 0 | ? | 0 | 0 | ?
O=C(NC1CC1)C1CCN(c2nc3ccccc3s2)CC1 | 0 | 0 | 0 | 0 | 0 | 0
Cc1cc(C)nc(N/N=C/C2=C(O)CC(c3ccc(F)cc3)CC2=O)n1 (stereo not given) | ? | ? | 23.1µM | 0 | 0 | 9.2µM
Brc1ccc2nc(-c3ccco3)c(Cc3ccccc3)n2c1 | 0 | ? | ? | ? | 0 | ?
O=[N+]([O-])c1cc(CN2CCN(c3ccccc3)CC2)c(O)c2ncccc12 | ? | ? | 2.1µM | ? | ? | 4.1µM
CN(C(=O)CSc1nc2ccc(NC(=O)c3ccco3)cc2s1)c1ccccc1 | 0 | - | 18µM | - | 0 | 23µM
CC1C(=O)N(Cc2cn(Cc3ccco3)nn2)CCS(=O)(=O)N1Cc1ccc(-c2cccnc2)cc1 (stereo not given) | 0 | 0 | ? | 0 | 0 | ?
COc1ccc2c(c1)C(=O)N(c1ccc(C)cc1C)C(=O)C2(C)C | 0 | 0 | 0 | 0 | 0 | ?
COC(=O)/C=C\C(C#N)(C#N)N=Cc1ccc(OC)cc1 | 0 | 5.8µM | 1.3µM | ? | ? | 0.65µM
CCN(CC)c1ccc(S(=O)(=O)Nc2cc(Cl)ccc2Cl)cc1NC(=S)NC(=O)C1CCCC1 | 0 | ? | ? | ? | 0 | ?
CC(C)(C)NS(=O)(=O)c1ccc(CCC(=O)NCc2ccccn2)cc1 | 0 | 0 | 0 | 0 | 0 | 0
CCCCOc1ccc(OCCNC(=O)c2ccco2)cc1 | ? | ? | ? | 0 | ? | 16µM
CCn1c(C)nc2cc(C(=O)NN=C(C)c3ccc(C#N)cc3)ccc21 | 0 | 0 | 0 | 0 | 0 | 0
CCSc1ccccc1C(=O)Nc1nc2ccccc2c(=O)[nH]1 | 18µM | ? | ? | 0 | 0 | 21µM
SMILES | KB-V1 MDR tox | HT1080 IDH1KD tx | TDP1 cell CPT | HT1080NT lethal | KB-3-1 cytotox | TDP1 cell noCPT
Cc1cc(C)c(C2=Nn3c(C)nnc3SC2C)cc1C (stereo not given) | 0 | 0 | 18µM | ? | ? | 12µM
O=c1[nH]c(-c2cccnc2)nc2ccccc12 | 0 | 0 | 0 | 0 | 0 | 0
NCC(=O)NNC(=O)OCC1c2ccccc2-c2ccccc21 | 0 | 0 | 0 | 0 | 0 | 0
COc1ccccc1-c1cc(C(=O)N/N=C/C=C/c2ccccc2[N+](=O)[O-])c2ccccc2n1 | 0 | 0 | 18.4µM | 0 | 0 | 20.6µM
CN(Cc1ccccc1)C(=O)c1cccc(NC(=O)Cc2ccc(NC(=O)C3CCN(C(=O)c4ccccc4)CC3)cc2)c1 | 0 | 0 | 0 | 0 | 0 | 0
O=C(Nc1nc(-c2ccco2)cs1)c1ccccc1 | 0 | 0 | 13µM | 0 | 0 | ?
O=C(Nc1cccc(S(=O)(=O)C(F)F)c1)c1ccc(Cl)c(S(=O)(=O)N2CCOCC2)c1 | ? | 0 | 16µM | 0 | 0 | 18µM
Cc1ccc(Cn2c(O)c(N=NC(=S)Nc3ccccc3F)c3ccccc32)cc1 | ? | 0 | 6.51µM | 0 | 0 | 5.8µM
COc1cccc(-c2c(-c3cc(OC)cc(OC)c3)n(C)c3ccc(-c4ccc5[nH]ccc5c4)cc23)c1 | 0 | 0 | ? | 0 | ? | ?
CC1CCN(S(=O)(=O)c2ccc3c(c2)CC(C)N3C(=O)C2CCC2)CC1 (stereo not given) | ? | 0 | 21µM | ? | 0 | 16µM
Cc1cccc(NC(=O)/C=C/c2ccc([N+](=O)[O-])s2)c1 | 4.61µM | 4.11µM | 2.59µM | 2.91µM | 5.8µM | 2.59µM
CCCCn1c(SCC(=O)c2ccccc2)nc2ccsc2c1=O | ? | 0 | ? | 0 | 0 | 18.4µM
O=C(CN1C(=O)C(c2ccccc2)Oc2cccnc21)NCc1ccccc1F (stereo not given) | 0 | 0 | 21µM | 0 | 0 | ?
CCC(C)[C@H]1CNCCN1CCc1cccc2ccccc12 (stereo not given in full) | 0 | 0 | 16.4µM | 0 | ? | ?
COc1ccc(S(=O)(=O)N2CCC[C@@H]2C(=O)N2CCC[C@H]2C(=O)NCc2ccncc2)cc1C | 0 | 0 | ? | 0 | 0 | ?
Cn1c(=O)c2c(SCC(=O)Nc3ccccc3F)nc(-c3ccccc3F)nc2n(C)c1=O | 0 | 0 | ? | 0 | 0 | 14.6µM
O=S(=O)(NCCCCNS(=O)(=O)c1cccc2cccnc12)c1cccc2cccnc12 | 0 | - | 0 | - | 0 | 0
COc1cc(OC)cc(C(=O)Nc2cc(C)nn2-c2ccccc2)c1 | 0 | 0 | 0 | 0 | 0 | 0
Cc1nn(CC(=O)Nc2ccc(Cl)cn2)c(C)c1Br | 0 | 0 | 0 | 0 | 0 | ?
COCCCNC(=O)CCCN1C(=O)c2cccnc2Sc2ccccc21 | 0 | 0 | 0 | 0 | 0 | 0
COCCCN1C(=O)c2ccccc2CC1(C)C(=O)NC1CCCCC1 (stereo not given) | - | - | 0 | - | - | 0
COc1ccc(-n2c(C)cc(/C=C3\C(=O)NN(c4ccccc4)C3=O)c2C)cc1 | 0 | 0 | 0 | 0 | 0 | 0
COc1ccc(OC)c(C2C=C(c3ccc(C)c(C)c3)Nc3nnnn32)c1 (stereo not given) | 6.5µM | ? | 4.6µM | ? | 6.5µM | 2.3µM
CN1C(=O)Cc2cc(S(=O)(=O)CCC(=O)N3CCN(c4ccc(Cl)cc4)CC3)ccc21 | 0 | - | 21µM | - | 0 | 15µM
CC(=O)N1CCN(C(=O)c2cccc(S(=O)(=O)Nc3c(C)n(C)n(-c4ccccc4)c3=O)c2)CC1 | 0 | 0 | 0 | 0 | 0 | 0
CCn1cc(S(=O)(=O)NC(C)c2cc(OC)ccc2OC)cn1 (stereo not given) | 0 | 0 | 0 | 0 | 0 | 0
FC(F)(F)c1cc(CN2CC[C@@]3(CCCNC3)C2)cc(C(F)(F)F)c1 | - | - | ? | - | - | 14.6µM
Cc1ccc(S(=O)(=O)NCCCNS(=O)(=O)c2ccc(C)cc2)cc1 | 14.6µM | 0 | ? | 0 | 0 | ?
CC(C)Cn1c2c(c(=O)[nH]c1=O)C(C(F)(F)F)(C(F)(F)F)N=C(CCC1CCCCC1)N2 | ? | ? | 6.51µM | ? | 0 | 4.11µM
